Laboratory results as given in PubChem BioAssay (NCI).
About 83,000 compounds went through this panel and 20% of them were active in at least one assay; those are over-represented in the sample as a whole.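 Results are percent growth after 48 hours of single-concentration exposure. 100 means growth as in untreated cells, lower positive values show inhibition; negative values down to -100 show cell death.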 A number with no mark means an inactive call. Calls of active or inactive are those of the source. How the source made its calls: active means growth percent below 10; inactive means the rest.

Key:
Assay in all cases: NCI-60 one-dose screen, 48 h (100 = growth as untreated, 0 = no growth, -100 = all killed)
Conditions in all cases: 10 µM unless noted
HCT-15 colon = test system: HCT-15 colon
HT29 colon = test system: HT29 colon
SNB-75 CNS = test system: SNB-75 CNS
SNB-19 CNS = test system: SNB-19 CNS
U251 CNS = test system: U251 CNS
PC-3 prostate = test system: PC-3 prostate
SK-MEL-5 melanoma = test system: SK-MEL-5 melanoma
LOX IMVI melanoma = test system: LOX IMVI melanoma
SK-MEL-28 melanoma = test system: SK-MEL-28 melanoma
SK-MEL-2 melanoma = test system: SK-MEL-2 melanoma
EKVX NSCLC = test system: EKVX NSCLC
SN12C renal = test system: SN12C renal
UO-31 renal = test system: UO-31 renal
TK-10 renal = test system: TK-10 renal
ACHN renal = test system: ACHN renal
CAKI-1 renal = test system: CAKI-1 renal
A498 renal = test system: A498 renal
CCRF-CEM leukemia = test system: CCRF-CEM leukemia
UACC-62 melanoma = test system: UACC-62 melanoma
MOLT-4 leukemia = test system: MOLT-4 leukemia

CC1(C)NCCC[C@]2(C)[C@H]3CC[C@@H]4[C@H]5[C@H](C(=O)/C=C/c6ccco6)CC[C@]5(CO)CC[C@@]4(C)[C@]3(C)CC[C@@H]12
growth (HCT-15 colon): 59.1% | growth (HT29 colon): 106% | growth (SNB-75 CNS): 83% | growth (SNB-19 CNS): 94.2% | growth (U251 CNS): 82% | growth (PC-3 prostate): 62.4% | growth (SK-MEL-5 melanoma): 93.4% | growth (LOX IMVI melanoma): 74.8% | growth (SK-MEL-28 melanoma): 104% | growth (SK-MEL-2 melanoma): 117% | growth (EKVX NSCLC): 101% | growth (SN12C renal): 82.1% | growth (UO-31 renal): 67.3% | growth (TK-10 renal): 9.01% (active) | growth (ACHN renal): 99.6% | growth (CAKI-1 renal): 76.1% | growth (A498 renal): 51.3% | growth (CCRF-CEM leukemia): 74.6%

COc1cc(NC(C)CCCNC(=O)CCC(=O)NCCCNCCCCCCCCCCNCCCNC(=O)CCC(=O)NCCCC(C)Nc2cc(OC)cc3cccnc23)c2ncccc2c1 (configuration not stated)
growth (HCT-15 colon): 99.1% [8 µM] | growth (HT29 colon): 73.6% [8 µM] | growth (SNB-75 CNS): 59.1% [8 µM] | growth (SNB-19 CNS): 60.5% [8 µM] | growth (U251 CNS): 50.8% [8 µM] | growth (PC-3 prostate): 78.2% [8 µM] | growth (SK-MEL-5 melanoma): 91% [8 µM] | growth (UACC-62 melanoma): 89.4% [8 µM] | growth (LOX IMVI melanoma): 51.1% [8 µM] | growth (SK-MEL-2 melanoma): 93.4% [8 µM] | growth (EKVX NSCLC): 73.7% [8 µM] | growth (SN12C renal): 41.3% [8 µM] | growth (UO-31 renal): 96.3% [8 µM] | growth (TK-10 renal): 100% [8 µM] | growth (ACHN renal): 96.7% [8 µM] | growth (CAKI-1 renal): 97.3% [8 µM] | growth (CCRF-CEM leukemia): 66.6% [8 µM] | growth (MOLT-4 leukemia): 76.8% [8 µM]

C=C1C(=O)O[C@H]2[C@H]1CC/C(COC(=O)NCc1c[nH]c3ccc(F)cc13)=C\CC[C@@]1(C)O[C@@H]21
growth (HCT-15 colon): -63.9% (active) | growth (HT29 colon): -50.2% (active) | growth (SNB-75 CNS): 26.4% | growth (SNB-19 CNS): 39.5% | growth (U251 CNS): 18.7% | growth (PC-3 prostate): 32% | growth (SK-MEL-5 melanoma): -14.9% (active) | growth (LOX IMVI melanoma): -83.4% (active) | growth (SK-MEL-28 melanoma): -62.5% (active) | growth (SK-MEL-2 melanoma): 28.6% | growth (EKVX NSCLC): 10.6% | growth (SN12C renal): -64.4% (active) | growth (UO-31 renal): -99.5% (active) | growth (TK-10 renal): -15.1% (active) | growth (ACHN renal): -84.1% (active) | growth (CAKI-1 renal): -87.3% (active) | growth (CCRF-CEM leukemia): -8.32% (active) | growth (MOLT-4 leukemia): 3.81% (active)

O=C(Cc1ccc(/C=C/C(=O)c2ncc[nH]2)cc1)Nc1ccc(Cl)cc1
growth (HCT-15 colon): -25% (active) | growth (HT29 colon): 0.843% (active) | growth (SNB-75 CNS): 25.3% | growth (SNB-19 CNS): 4.9% (active) | growth (U251 CNS): -60.6% (active) | growth (PC-3 prostate): 39% | growth (SK-MEL-5 melanoma): 52.5% | growth (LOX IMVI melanoma): -37.1% (active) | growth (SK-MEL-28 melanoma): 67.9% | growth (SK-MEL-2 melanoma): 94.9% | growth (EKVX NSCLC): 65.2% | growth (SN12C renal): 7.28% (active) | growth (UO-31 renal): 2.84% (active) | growth (TK-10 renal): 59.8% | growth (ACHN renal): 42.7% | growth (CAKI-1 renal): 32.1% | growth (CCRF-CEM leukemia): -6.35% (active) | growth (MOLT-4 leukemia): 5.1% (active)
